# Measured values taken from PMC5540273 (PLoS ONE, 2017).
# Read-outs that look alike come from different tables or passages of the source.
# Key:
# GRK3 = tested on: T1, GRK3; settings: concentration: 1 μM, replicates: in singlicate; n = 1
# T1 construct: gene ADRBK2
# GRK4 = settings: concentration: 1 μM, replicates: in singlicate; n = 1
# GRK7 = settings: concentration: 1 μM, replicates: in singlicate; n = 1
# GSK3A = settings: concentration: 1 μM, replicates: in singlicate; n = 1
# GSK3B = settings: n = 1
# HASPIN = tested on: T2, HASPIN; settings: concentration: 1 μM, replicates: in singlicate; n = 1
# T2 construct: gene GSG2
# HCK = settings: concentration: 1 μM, replicates: in singlicate; n = 1
# HIPK1 = settings: concentration: 1 μM, replicates: in singlicate; n = 1
# HIPK2 = settings: concentration: 1 μM, replicates: in singlicate; n = 1
# HIPK3 = settings: concentration: 1 μM, replicates: in singlicate; n = 1
# HIPK4 = settings: concentration: 1 μM, replicates: in singlicate; n = 1
# HPK1 = settings: concentration: 1 μM, replicates: in singlicate; n = 1
# HUNK = settings: concentration: 1 μM, replicates: in singlicate; n = 1
# ICK = settings: concentration: 1 μM, replicates: in singlicate; n = 1
# IGF1R = settings: concentration: 1 μM, replicates: in singlicate; n = 1
# IKK-alpha = tested on: T3, IKK-alpha; settings: concentration: 1 μM, replicates: in singlicate; n = 1
# T3 construct: gene CHUK
# IKK-beta = tested on: T4, IKK-beta; settings: concentration: 1 μM, replicates: in singlicate; n = 1
# T4 construct: gene IKBKB
# IKK-epsilon = tested on: T5, IKK-epsilon; settings: concentration: 1 μM, replicates: in singlicate; n = 1
# T5 construct: gene IKBKE
# INSRR = settings: concentration: 1 μM, replicates: in singlicate; n = 1
# INSR = settings: concentration: 1 μM, replicates: in singlicate; n = 1
# [1] = concentration: 1 μM, replicates: in singlicate
# 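Also: KINOMEscan kinase panel screen.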
smiles,measurement,setting,value
CNc1nc(-c2ccc3c(N)n[nH]c3c2)cc(N2C[C@@H](C(=O)Nc3ccccc3)CC[C@H]2C)n1 [GSK2298859],%Inh,GRK3,0%
same,%Inh,GRK4,0%
same,%Inh,GRK7,0%
same,%Inh,GSK3A,26%
same,%Inh,GSK3B; [1],0%
same,%Inh,HASPIN,13%
same,%Inh,HCK,0%
same,%Inh,HIPK1,0%
same,%Inh,HIPK2,0%
same,%Inh,HIPK3,1%
same,%Inh,HIPK4,0%
same,%Inh,HPK1,18%
same,%Inh,HUNK,0%
same,%Inh,ICK,0%
same,%Inh,IGF1R,11%
same,%Inh,IKK-alpha,0%
same,%Inh,IKK-beta,0%
same,%Inh,IKK-epsilon,24%
same,%Inh,INSRR,0%
same,%Inh,INSR,0%
Cc1ccccc1Cn1ccn2c(=O)cc(N3CCOCC3)nc12 [GSK2269905],%Inh,GRK3,26%
same,%Inh,GRK4,0%
same,%Inh,GRK7,0%
same,%Inh,GSK3A,2%
same,%Inh,GSK3B; [1],15%
same,%Inh,HASPIN,0%
same,%Inh,HCK,0%
same,%Inh,HIPK1,0%
same,%Inh,HIPK2,0%
same,%Inh,HIPK3,9%
same,%Inh,HIPK4,0%
same,%Inh,HPK1,32%
same,%Inh,HUNK,7%
same,%Inh,ICK,0%
same,%Inh,IGF1R,2%
same,%Inh,IKK-alpha,0%
same,%Inh,IKK-beta,12%
same,%Inh,IKK-epsilon,0%
same,%Inh,INSRR,0%
same,%Inh,INSR,17%
Cc1c(Cn2c3ccccc3n3c(=O)cc(N4CCOCC4)nc23)cccc1C(F)(F)F [GSK2306394],%Inh,GRK3,0%
same,%Inh,GRK4,0%
same,%Inh,GRK7,0%
same,%Inh,GSK3A,13%
same,%Inh,GSK3B; [1],18%
same,%Inh,HASPIN,0%
same,%Inh,HCK,0%
same,%Inh,HIPK1,0%
same,%Inh,HIPK2,0%
same,%Inh,HIPK3,16%
same,%Inh,HIPK4,0%
same,%Inh,HPK1,5%
same,%Inh,HUNK,0%
same,%Inh,ICK,6%
same,%Inh,IGF1R,33%
same,%Inh,IKK-alpha,35%
same,%Inh,IKK-beta,27%
same,%Inh,IKK-epsilon,0%
same,%Inh,INSRR,11%
same,%Inh,INSR,0%
CS(=O)(=O)CCNCc1nc(-c2ccc3ncnc(Nc4ccc5c(cnn5Cc5ccccc5)c4)c3c2)cs1.Cl.Cl [GW569716],%Inh,GRK3,41%
same,%Inh,GRK4,0%
same,%Inh,GRK7,0%
same,%Inh,GSK3A,0%
same,%Inh,GSK3B; [1],0%
same,%Inh,HASPIN,18%
same,%Inh,HCK,0%
same,%Inh,HIPK1,0%
same,%Inh,HIPK2,0%
same,%Inh,HIPK3,0%
same,%Inh,HIPK4,0%
same,%Inh,HPK1,32%
same,%Inh,HUNK,28%
same,%Inh,ICK,2%
same,%Inh,IGF1R,19%
same,%Inh,IKK-alpha,38%
same,%Inh,IKK-beta,8%
same,%Inh,IKK-epsilon,0%
same,%Inh,INSRR,0%
same,%Inh,INSR,0%
CNCc1ccc2nc(NC(=O)c3ccc(C(C)(C)C)cc3)cn2c1,%Inh,GRK3,36%
same,%Inh,GRK4,0%
same,%Inh,GRK7,10%
same,%Inh,GSK3A,3%
same,%Inh,GSK3B; [1],11%
same,%Inh,HASPIN,5%
same,%Inh,HCK,3%
same,%Inh,HIPK1,17%
same,%Inh,HIPK2,13%
same,%Inh,HIPK3,17%
same,%Inh,HIPK4,5%
same,%Inh,HPK1,12%
same,%Inh,HUNK,19%
same,%Inh,ICK,27%
same,%Inh,IGF1R,0%
same,%Inh,IKK-alpha,8%
same,%Inh,IKK-beta,6%
same,%Inh,IKK-epsilon,15%
same,%Inh,INSRR,2%
same,%Inh,INSR,9%
Cc1cccc2c(-c3ccncn3)c(-c3ccc(F)cc3)nn12 [GW515532],%Inh,GRK3,0%
same,%Inh,GRK4,12%
same,%Inh,GRK7,0%
same,%Inh,GSK3A,1%
same,%Inh,GSK3B; [1],0%
same,%Inh,HASPIN,21%
same,%Inh,HCK,0%
same,%Inh,HIPK1,0%
same,%Inh,HIPK2,0%
same,%Inh,HIPK3,0%
same,%Inh,HIPK4,8%
same,%Inh,HPK1,3%
same,%Inh,HUNK,0%
same,%Inh,ICK,9%
same,%Inh,IGF1R,0%
same,%Inh,IKK-alpha,37%
same,%Inh,IKK-beta,18%
same,%Inh,IKK-epsilon,0%
same,%Inh,INSRR,16%
same,%Inh,INSR,75%
O=C(Nc1n[nH]c2nc(-c3cccs3)c(Br)cc12)C1CC1 [SB-735297],%Inh,GRK3,0%
same,%Inh,GRK4,0%
same,%Inh,GRK7,17%
same,%Inh,GSK3A,93.8%
same,%Inh,GSK3B; 1 µM,52%
same,%Inh,HASPIN,0%
same,%Inh,HCK,0%
same,%Inh,HIPK1,27%
same,%Inh,HIPK2,58%
same,%Inh,HIPK3,11%
same,%Inh,HIPK4,10%
same,%Inh,HPK1,16%
same,%Inh,HUNK,0%
same,%Inh,ICK,24%
same,%Inh,IGF1R,0%
same,%Inh,IKK-alpha,0%
same,%Inh,IKK-beta,9%
same,%Inh,IKK-epsilon,0%
same,%Inh,INSRR,0%
same,%Inh,INSR,0%
O=C(Nc1n[nH]c2cc(-c3ccsc3)ccc12)C1CC1 [SB-732932],%Inh,GRK3,40%
same,%Inh,GRK4,79%
same,%Inh,GRK7,0%
same,%Inh,GSK3A,38%
same,%Inh,GSK3B; 1 µM,29%
same,%Inh,HASPIN,43%
same,%Inh,HCK,0%
same,%Inh,HIPK1,7%
same,%Inh,HIPK2,26%
same,%Inh,HIPK3,24%
same,%Inh,HIPK4,17%
same,%Inh,HPK1,0%
same,%Inh,HUNK,0%
same,%Inh,ICK,63%
same,%Inh,IGF1R,0%
same,%Inh,IKK-alpha,9%
same,%Inh,IKK-beta,9%
same,%Inh,IKK-epsilon,0%
same,%Inh,INSRR,14%
same,%Inh,INSR,9%
O=c1cc(N2CCOCC2)nc2n(Cc3cccc(Cl)c3Cl)c3ccccc3n12 [GSK2299009],%Inh,GRK3,0%
same,%Inh,GRK4,25%
same,%Inh,GRK7,0%
same,%Inh,GSK3A,5%
same,%Inh,GSK3B; [1],14%
same,%Inh,HASPIN,0%
same,%Inh,HCK,0%
same,%Inh,HIPK1,9%
same,%Inh,HIPK2,0%
same,%Inh,HIPK3,19%
same,%Inh,HIPK4,0%
same,%Inh,HPK1,19%
same,%Inh,HUNK,0%
same,%Inh,ICK,14%
same,%Inh,IGF1R,5%
same,%Inh,IKK-alpha,0%
same,%Inh,IKK-beta,0%
same,%Inh,IKK-epsilon,37%
same,%Inh,INSRR,7%
same,%Inh,INSR,0%
Cc1ccc(NC(=O)c2ccc(Cl)cc2)cc1-c1ccc(C(=O)Nc2ccncc2)cc1 [GSK1398467],%Inh,GRK3,24%
same,%Inh,GRK4,0%
same,%Inh,GRK7,0%
same,%Inh,GSK3A,3%
same,%Inh,GSK3B; [1],17%
same,%Inh,HASPIN,0%
same,%Inh,HCK,0%
same,%Inh,HIPK1,0%
same,%Inh,HIPK2,0%
same,%Inh,HIPK3,3%
same,%Inh,HIPK4,0%
same,%Inh,HPK1,36%
same,%Inh,HUNK,8%
same,%Inh,ICK,0%
same,%Inh,IGF1R,11%
same,%Inh,IKK-alpha,12%
same,%Inh,IKK-beta,6%
same,%Inh,IKK-epsilon,15%
same,%Inh,INSRR,0%
same,%Inh,INSR,0%
